# Measured values taken from PMC5540273 (PLoS ONE, 2017).
# Assays:
# Details in all cases: concentration: 1 μM, replicates: in singlicate; n = 1
# PKAC-alpha = tested on: T1, PKAC-alpha
# T1 construct: gene PRKACA
# PKAC-beta = tested on: T2, PKAC-beta
# T2 construct: gene PRKACB
# PKMYT1 = tested on: PKMYT1
# PKN1 = tested on: PKN1
# PKN2 = tested on: PKN2
# PLK1 = tested on: PLK1
# PLK2 = tested on: PLK2
# PLK3 = tested on: PLK3
# PLK4 = tested on: PLK4
# PRKCD = tested on: PRKCD
# PRKCE = tested on: PRKCE
# PRKCH = tested on: PRKCH
# PRKCI = tested on: PRKCI
# PRKCQ = tested on: PRKCQ
# PRKD1 = tested on: PRKD1
# PRKD2 = tested on: PRKD2
# PRKD3 = tested on: PRKD3
# PRKG1 = tested on: PRKG1
# PRKG2 = tested on: PRKG2
# PRKR = tested on: T3, PRKR
# T3 construct: gene EIF2AK2
# 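Further: KINOMEscan kinase panel screen.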
Compound,%Inh (PKAC-alpha) [%],%Inh (PKAC-beta) [%],%Inh (PKMYT1) [%],%Inh (PKN1) [%],%Inh (PKN2) [%],%Inh (PLK1) [%],%Inh (PLK2) [%],%Inh (PLK3) [%],%Inh (PLK4) [%],%Inh (PRKCD) [%],%Inh (PRKCE) [%],%Inh (PRKCH) [%],%Inh (PRKCI) [%],%Inh (PRKCQ) [%],%Inh (PRKD1) [%],%Inh (PRKD2) [%],%Inh (PRKD3) [%],%Inh (PRKG1) [%],%Inh (PRKG2) [%],%Inh (PRKR) [%]
Nc1nccc2scc(-c3ccc4c(c3)CCN4C(=O)Cc3ccccc3)c12 [GSK2576924],8,0,1,0,0,6,1,0,6,0,0,31,20,0,0,16,11,10,12,8
CCc1nc(-c2cccc(C)c2)c(-c2ccncc2)s1,0,7,8,6,0,0,0,14,0,0,0,0,28,6,0,26,9,0,11,0
Cl.NS(=O)(=O)c1cccc(Nc2cc(-c3ccc(F)cc3)n[nH]2)c1 [GW824645],7,0,0,0,0,0,20,23,10,5,12,0,0,0,0,5,0,0,0,0
CN(C)c1cc(-c2ccc3c(N)n[nH]c3c2)nc(N)n1 [GSK2219329],32,0,0,0,0,0,0,0,0,0,0,14,17,0,0,0,0,1,1,5
Cc1ccc(-c2ccc3c(ccc4sc5c(c43)NC[C@@H](C)N=C5N(C)C)n2)cn1,0,0,0,0,0,0,0,0,0,0,36,0,0,0,10,0,20,0,0,0
CN1C(=O)C(Nc2ccccc2)=C(c2ccccc2)C1=O [SB-300079],2,0,2,0,0,4,12,16,0,7,16,0,0,0,0,0,0,18,0,76
Nc1ncnc2c1ncn2-c1cccc(F)c1 [SKF-97560],21,0,0,4,0,34,22,25,9,1,3,0,22,20,0,10,9,0,10,0
Cc1cccc(-c2nc(Nc3ccc4c(cnn4C)c3)c3ccccc3n2)n1 [GW876731],0,14,4,55,33,7,0,0,13,5,15,0,0,0,99.2,99.6,90.2,9,0,0
COc1cc2ncn(-c3cc(OCc4ccncc4Br)c(C(N)=O)s3)c2cc1OC [GW854278],0,0,0,10,0,99.9,99.7,99.2,4,7,7,0,13,22,0,11,0,0,0,0
COc1cccc(C2=C(Nc3cccc(C(=O)O)c3)C(=O)NC2=O)c1 [SB-390770],0,0,11,22,0,6,0,0,10,29,15,28,100,11,0,0,0,0,0,0
CCn1c(-c2ccoc2)nc2cnccc21 [SB-733887],0,0,0,7,0,5,0,0,15,0,7,0,9,0,2,0,27,0,0,0
O=C(Nc1ccc2c(c1)OCO2)NC1CCN(c2ccnc(NCc3ccc(F)cc3)n2)CC1 [GSK1379859],12,0,0,0,0,0,0,0,9,7,0,16,0,18,0,0,34,0,0,0
Nc1ncnc2c1ncn2-c1cccc2ccccc12 [SKF-97184],10,0,0,0,0,28,18,9,0,16,5,5,22,0,0,0,0,0,0,0
O=C(Nc1n[nH]c2nc(-c3ccccc3)c(Br)cc12)C1CC1 [SB-708998],0,2,8,21,0,10,0,0,2,0,0,15,26,0,0,0,17,14,0,0
CCS(=O)(=O)c1ccc(OC)c(Nc2ncc(-c3ccc(F)cc3)o2)c1.Cl [GW591947],0,14,7,0,15,0,0,0,0,2,0,18,11,0,0,0,0,45,0,0
Cc1ccccc1COc1cc(-n2cnc3cc(Cl)ccc32)sc1C(N)=O [GW813349],0,21,0,7,0,97,92.4,92.8,2,12,2,0,20,1,7,0,0,8,7,0
Nc1ncnc2c1ncn2-c1ccc(Cl)cc1 [AH2635],0,0,0,0,0,0,0,0,0,3,0,0,6,0,0,0,0,2,0,0
CC(C)(C)c1ccc(C(=O)Nc2cn3cc(-c4ccccc4)ccc3n2)cc1,0,7,0,0,16,0,0,13,40,0,5,0,10,37,8,19,4,1,0,0
COc1ccc(Nc2nccc(N3CCC(NS(=O)(=O)c4ccc(NC(C)=O)cc4)C3)n2)cc1 (stereo not drawn) [GSK1379729],6,0,12,37,2,12,0,0,8,0,22,22,22,10,25,0,41,12,0,0
O=C(Nc1n[nH]c2nc(-c3ccccc3)c(Cl)cc12)C1CC1 [SB-734909],0,0,16,45,0,24,0,13,29,2,10,0,0,0,0,35,5,6,20,0
COc1cc(OC)cc(-c2cc3cnc(N)nc3nc2NC(=O)NC(C)(C)C)c1,0,0,0,0,22,0,0,0,0,0,51,0,2,0,0,0,0,14,0,16
